# Measurements as given in PubChem BioAssay AID2235 (The Scripps Research Institute Molecular Screening Center, 2010).
# About 2,800 (0.88%) of roughly 320,000 compounds were called active. The full list was thinned out, with actives kept by preference. Values without a mark were called inactive.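 The calls were made as follows: active = inhibition above the mean inhibition of all tested compounds plus 3 SD, computed separately for each screening campaign (cut at about 15% in these data); inactive = the rest.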
# Target: Serine/threonine-protein phosphatase PP1-alpha catalytic subunit (Homo sapiens) (UniProt P62136)
# Assay: inhibition of human PP1 catalytic subunit – biochemical, fluorescence, OMFP substrate, single point, counter-screen for PP5 inhibitor project, primary screen (AID 2235)
# Conditions: purified PP1alpha, at 6.7 µM, hits give high values
# Serine/threonine-protein phosphatase PP1-alpha catalytic subunit (Homo sapiens), sequence (P62136 whole entry, looked up): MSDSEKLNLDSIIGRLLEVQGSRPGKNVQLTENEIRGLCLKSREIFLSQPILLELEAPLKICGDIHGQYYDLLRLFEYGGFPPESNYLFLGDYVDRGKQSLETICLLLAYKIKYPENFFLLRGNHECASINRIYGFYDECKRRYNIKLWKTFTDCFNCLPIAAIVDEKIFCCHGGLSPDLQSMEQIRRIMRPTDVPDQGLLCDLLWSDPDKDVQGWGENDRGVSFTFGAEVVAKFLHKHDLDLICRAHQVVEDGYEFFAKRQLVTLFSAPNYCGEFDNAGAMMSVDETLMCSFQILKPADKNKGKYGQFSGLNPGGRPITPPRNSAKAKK
row,Structure (SMILES),inhibition
1,CC(=O)c1ccc(N2CCN(S(=O)(=O)c3c(C)[nH]c(=O)[nH]c3=O)CC2)cc1,-4.3%
2,Cc1ccc(OCC(=O)NCCCNC(=O)c2ccco2)cc1C,2.4%
3,CC1(C)O[C@@H]2[C@H](O1)[C@@H](CO)O[C@H]2n1c(N2CCCCC2)nc2c(N)ncnc21,-3.13%
4,CC1(C)CC(=O)C(N=Nc2ccc(S(=O)(=O)N3CCCCCC3)cc2)=C(O)C1,-0.81%
5,COCCCn1c(-c2cccs2)nc2nc3ccccc3nc21,-1.53%
6,COc1ccc(-c2ocnc2C(=O)Nc2ccc3c(c2)CCC3)cc1,-2.76%
7,CCn1cc(C(=O)NC2CCCCCC2)c(=O)c2cc(S(=O)(=O)N3CCCCC3)ccc21,-1.18%
8,CCOc1ccc2sc(NS(=O)(=O)c3ccc(N)cc3)nc2c1,1.47%
9,COc1cccc(N2CCN(c3ccc4nnc(CCC(=O)N5CCN(C)CC5)n4n3)CC2)c1,-3.98%
10,Cc1ccc(C2Nc3cccc4cccc(c34)N2)cc1,1.42%
11,CC(=O)N1CCCc2cc(S(=O)(=O)N3CCCC(C(=O)N4CCN(c5cccc(Cl)c5)CC4)C3)ccc21 (stereo unspecified),-0.49%
12,CN1C(=O)/C(=C/c2ccco2)SC1=Nc1cccc(C(=O)O)c1,-2.67%
13,COC(=O)Cc1cc(=O)n(-c2nc3ccccc3s2)[nH]1,19.6% (active)
14,c1ccc(C2CNCc3c2ccc2ccccc32)cc1 (stereo unspecified),3.78%
15,CCC(=O)N1CCN=C1SCc1ccc(F)cc1,-1.6%
16,Cc1ccccc1/C=C\c1nc(O)c([N+](=O)[O-])c(=O)[nH]1,-3.61%
17,Cc1ccc(O)c(CNc2nc3ccccc3n2C)c1,-1.3%
18,Cc1ccc(NC(=S)NC(NC(=O)Cc2cccc3ccccc23)C(Cl)(Cl)Cl)cc1 (stereo unspecified),16.6% (active)
19,COc1ccc2c(c1)c(C(=O)N/N=C/c1cccs1)c(C)n2C,-3.65%
20,CCCCCCCC(=O)NC(Nc1ccccc1OC)C(Cl)(Cl)Cl (stereo unspecified),4.91%
21,Cc1ccc2nc(N3CCN(C(=O)c4ccco4)CC3)sc2c1,-4.18%
22,COc1ccc(C2=NS(=O)(=O)N(C)C(C(=O)NC(C)c3ccccc3)=C2)cc1 (stereo unspecified),-1.27%

row,Structure (SMILES),inhibition
1,COC(=O)c1cc(NC(=O)C2C3C=CC(C3)C2C(=O)O)cc(C(=O)OC)c1 (stereo unspecified),2.03%
2,O=C(Nc1ccccc1F)c1ccc(S(=O)(=O)N2CCCCCC2)cc1,0.94%
3,c1ccc(-c2cc(-c3nnc4sc(-c5ccccn5)nn34)[nH]n2)cc1,14%
4,Clc1ccc(-n2nnnc2-c2cnc(-c3ccccn3)nc2-c2cccs2)cc1,75.5% (active)
5,c1ccc(-c2nccc(-c3ccc(-n4cnc5ccccc54)cc3)n2)nc1,44.6% (active)
6,O=C(NCc1cccs1)c1cc(-c2ccccn2)nc2ccc(Br)cc12,0.34%
7,COc1ccc(S(=O)(=O)N2CCOC2CNC(=O)C(=O)NCc2ccncc2)cc1OC (stereo unspecified),-2.33%
8,COc1c(F)c(F)c(-c2csc(N)n2)c(F)c1F,-1.76%
9,COc1ccccc1/C=N\Nc1cc(C)nc(-n2nc(C)cc2C)n1,30.7% (active)
10,Cc1onc(-c2ccccc2Cl)c1C(=O)N(Cc1ccc(N(C)C)cc1)C(C)C,0.01%
11,CCC(=C/c1sc2ccc3ccccc3c2[n+]1C)/C=C1\Sc2ccc3ccccc3c2N1C,79.3% (active)
12,CN1CCN(c2ccc(CNS(=O)(=O)c3cccc(F)c3)cc2)CC1,-3.01%
13,CC1CCCCN1S(=O)(=O)c1ccc(C(=O)Nc2nnc(-c3cccs3)o2)cc1 (stereo unspecified),25.9% (active)
14,Cc1cc(C)cc(NC(=O)NCc2ccccn2)c1,-2.05%
15,Cc1ccc(-n2c(SCC(=O)N/N=C/C=C/c3ccccc3[N+](=O)[O-])nc3ccccc3c2=O)cc1,16.8% (active)
16,COc1cc(OC)c(/C=N/NC(=O)c2ccc([N+](=O)[O-])cc2)cc1Br,-0.65%
17,CCOC(=O)N1CCN(C(=O)c2ccc3c(=O)n(CCc4ccc(OC)c(OC)c4)c(=O)[nH]c3c2)CC1,4.83%
18,Cc1ccc(N=C2NC(=O)/C(=C/C=C/c3ccco3)S2)cc1C,16.1% (active)
19,CCOc1cc(C)ccc1OCc1nnc(SCC(=O)Nc2cccc(C(=O)O)c2)n1-c1ccccc1,-6.28%
20,Cc1ccc(-c2noc(CSc3nnnn3-c3ccccc3)n2)cc1,0.28%
21,CC(C)(C)Nc1nc(-c2ccccn2)nc2ccccc12,18.4% (active)
22,C#CCOCCOCCOCCNc1nc(N2CCN(C(=O)C([C@@H](C)CC)n3cc(C(N)COC(=O)C(F)(F)F)nn3)CC2)nc(N2CCN(C(=O)[C@H](CCCCN)n3cc(C(N)CC(C)C)nn3)CC2)n1 (stereo partly specified),8.45%

row,Structure (SMILES),inhibition
1,O=C(O)CC(CC(=O)N1CCOCC1)c1ccccc1 (stereo unspecified),-2.86%
2,OCCC1CN(Cc2ccc(Oc3ncccn3)cc2)CCN1CCc1ccccc1 (stereo unspecified),-2.28%
3,Cc1c(CC(=O)N2CCN(C(=O)C3COc4ccccc4O3)CC2)c(=O)oc2c(O)c(O)ccc12 (stereo unspecified),3.96%
4,N#Cc1c(-c2ccccc2)nc(SCc2ccc([N+](=O)[O-])cc2)[nH]c1=O,9.45%
5,CCOc1ccc(NC(=O)CN(C)CC(=O)NC(C)c2ccccc2)cc1OCC (stereo unspecified),-1.29%
6,O=C(Nc1nc(-c2ccco2)c(-c2ccco2)s1)c1ccco1,26.9% (active)
7,COc1ccc(NS(=O)(=O)c2cc(NC(=O)C3CCCCC3)ccc2N2CCOCC2)cc1,0.37%
8,COc1cc(NC(=S)NNC(=O)CC(C)C)c(OC)cc1Cl,-3.43%
9,CCCCCCCC[n+]1cccc(C(=O)N2c3c(nc(N)[nH]c3=O)NC(C)C2C)c1 (stereo unspecified),-2.25%
10,CCC(=O)OCCNc1nc(-c2ccccc2)nc2ccccc12,0.15%
11,O=C(Nc1ccc(S(=O)(=O)NCC2CCCO2)cc1)c1ccc(F)cc1 (stereo unspecified),1.04%
12,CN(C(=O)CN(CCO)CC(=O)N(C)C(C)(C)Cc1ccccc1)C(C)(C)Cc1ccccc1,21.1% (active)
13,COc1cc(N2C(=O)CSC2=S)cc(OC)c1OC,-0.27%
14,O=C(Nc1ccc2ccccc2c1)Nc1ccc2snnc2c1,13.3%
15,COc1ccc(/C=N/NC(=O)CNC(=O)c2ccc(S(=O)(=O)N3CCCC3)cc2)c(OC)c1,0.14%
16,CCN(CC(=O)NCc1cccs1)C(=O)c1ccc(OC)c(S(=O)(=O)N2CCOCC2)c1,-5.16%
17,N=c1n(Cc2ccc(Cl)cc2)c2ccccc2n1CC(O)c1ccco1 (stereo unspecified),21.9% (active)
18,Cc1ccccc1/[N+]([O-])=C/c1ccncc1,-3.82%
19,CCOc1cc(-c2nc3cc(C)ccn3c2NCC2CCCO2)ccc1O (stereo unspecified),-2.03%
20,COc1ccccc1N1CCN(S(=O)(=O)c2ccc3c(c2)NC(=O)CS3)CC1,5.88%
21,CCN(CC)Cc1c(C(=O)N/N=C/c2cccc(OCc3ccc(F)cc3)c2)nnn1-c1nonc1N,-5.41%
22,Cc1cc(C(=O)CCl)c(C)n1CC1COc2ccccc2O1 (stereo unspecified),-1.57%

row,Structure (SMILES),inhibition
1,O=C(Nc1cccc(-c2nc3ccccc3[nH]2)c1)c1ccc(C(=O)Nc2cccc(-c3nc4ccccc4[nH]3)c2)cc1,18.9% (active)
2,COc1ccc(C2CC(c3cccs3)=NN2C(=O)CCC(=O)O)cc1OC (stereo unspecified),0.57%
3,O=C1N=C(N2CCCC2)S/C1=C\c1cccc(Br)c1,-0.89%
4,COc1cnc(-c2ccccn2)nc1Oc1ccc(C(C)(C)C)cc1,57.9% (active)
5,CC(=O)Nc1ccc(C(=O)NNC(=O)CCCCC(=O)NNC(=O)c2ccc(NC(C)=O)cc2)cc1,-4.34%
6,COc1ccc(C(=NN)c2ccc(OC)cc2)cc1,-2.58%
7,CC(C(=O)Nc1ccc(S(=O)(=O)N2CCCC2)cc1)N(C)Cc1ccc(F)cc1 (stereo unspecified),-3.95%
8,COc1ccc(C(=O)c2c3ccc([N+](=O)[O-])cc3[n+]([O-])n2CCCN)cc1,5.14%
9,O=C(Nc1ccc(C(=O)N2CCOCC2)cc1)Nc1cccc(C(F)(F)F)c1,0.27%
10,CCOC(=O)N1CCN(C(c2cccnc2)c2ccc3cccnc3c2O)CC1 (stereo unspecified),3.71%
11,CC1CCCCN1C(=O)Cn1c(=O)oc2cc(S(=O)(=O)N3CCCCC3)ccc21 (stereo unspecified),5.73%
12,CSc1ncccc1C(=O)Nc1ccc2c(c1)OCO2,-1.92%
13,COC(=O)c1ccc(-c2c(-c3ccccc3)ncc3cc(OC)c(OC)cc23)cc1,1.2%
14,Cc1ccc(Nc2nc(CSc3nnnn3-c3ccccc3)cc(=O)[nH]2)cc1,37.6% (active)
15,O=S(=O)(c1ccc(F)cc1)n1ccc(-c2cnc(-c3ccccc3)s2)n1,5.23%
16,C=CCn1c(=S)[nH]c2scc(-c3ccco3)c2c1=O,18.8% (active)
17,Oc1c(CN2CCN(c3ccc(F)cc3)CC2)cc(Cl)c2cccnc12,35.2% (active)
18,O=C(C1=C(O)C(=O)N(Cc2ccccc2)C1c1cccnc1)c1ccco1 (stereo unspecified),0.59%
19,COc1cc(NC(=O)CSc2nnc3ccc(-c4ccncc4)nn23)cc(OC)c1,-2.13%
20,COCCN(CCOC)S(=O)(=O)c1ccc(/C(O)=C(\C#N)c2nc3ccccc3[nH]2)cc1,-3.73%
